Screens: PubChem, National Center for Advancing Translational Sciences (NCATS)
Cruzain Triton = qHTS Assay for Promiscuous and Specific Inhibitors of Cruzain (with detergent); Cruzipain (Trypanosoma cruzi), P25779; purified cruzain, Z-FR-AMC fluorescence, 0.01% Triton; Potency, µM, most hits filed as inhibitors; hit rate 0.43% among 200,000; AID 1478, 2009; also: nearly all actives have a fitted effect of over 40% in size
Target sequence (P25779 123-467 limits assumed): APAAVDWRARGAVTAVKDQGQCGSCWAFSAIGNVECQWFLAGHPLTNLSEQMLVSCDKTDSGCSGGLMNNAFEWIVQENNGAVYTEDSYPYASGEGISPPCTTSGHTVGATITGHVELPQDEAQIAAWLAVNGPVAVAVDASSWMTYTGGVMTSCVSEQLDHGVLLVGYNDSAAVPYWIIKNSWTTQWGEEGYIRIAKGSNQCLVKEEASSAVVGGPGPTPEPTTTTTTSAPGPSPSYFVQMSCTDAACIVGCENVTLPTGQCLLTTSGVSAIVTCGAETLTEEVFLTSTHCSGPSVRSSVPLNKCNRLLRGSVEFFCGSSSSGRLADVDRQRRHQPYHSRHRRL
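Z-FR-AMC hydrolysis (2 uM substrate) by cruzain (1.5 nM) monitored kinetically at ex 360/em 450 nm after 15 min room-temperature compound exposure; 0.01% Triton X-100, pH 5.5, 5 mM DTT.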
Cruzain noTriton = qHTS Assay for Promiscuous and Specific Inhibitors of Cruzain (without detergent); Cruzipain (Trypanosoma cruzi), P25779; purified cruzain, Z-FR-AMC fluorescence, no detergent; Potency, µM, actives largely listed as inhibitors; hit rate 2.3% among 200,000; AID 1476, 2009; also: nearly all actives have a fitted effect of over 40% in size
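Detergent-free condition (0.00005% Triton X-100) in acetate buffer pH 5.5 with DTT. 1.5 nM enzyme and compound were pre-mixed 15 min, then 2 uM Z-FR-AMC substrate added; reaction progress from fluorescence change between first and third reads (60 s).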
Hits are given with their value; n = inactive; u = inconclusive. Compounds with a hit are over-represented: about 2.5% of the library has one in this group of screens. Calls follow the shape of the dose curve; as a rule, active = well fitted curve in the direction sought with a large enough effect; inconclusive = small, poorly fitted or top-dose-only effect, or another doubt; inactive = no such curve, though single readings can be large; an effect the other way counts as inactive or inconclusive.

SMILES	Cruzain Triton	Cruzain noTriton
O=C(Nc1ccccc1)C1CCCCC1	n	n
Cc1ccc(NC(=O)CN2C(=O)/C(=C\c3cccs3)SC2=S)cc1	n	5.01µM
COc1ccc(Nc2nnc(-c3ccc(C)c(S(=O)(=O)N4CCOCC4)c3)c3ccccc23)cc1	n	n
CC1Cc2cc(S(=O)(=O)CCC(=O)Nc3ccc(OC(F)(F)F)cc3)ccc2N1C(=O)C1CC1 (stereo unspecified)	n	u
CCOc1ccc(-c2cc3nc(C4CCN(C(=O)OC(C)(C)C)CC4)c(C(=O)Nc4c(C)cccc4C)cn3n2)cc1	n	n
O=C(NCCc1nc2ccccc2[nH]1)c1ccco1	n	12.6µM
Cc1ccc(C(=O)Nc2ccc(N3CCN(S(C)(=O)=O)CC3)cc2)cc1	n	15.8µM
COc1cc(OC)cc(C(=O)N/N=C/c2ccc(OC)c(COc3ccc4ccccc4c3)c2)c1	n	7.94µM
COCCn1c(=O)c(-c2ccc(Cl)cc2)nc2cnc(N3CCNCC3)nc21	n	u
CCOc1ccc(-c2oc3cc(Cl)ccc3c(=O)c2O)cc1OC	n	n
Cc1ccc2cc(CN(Cc3ccc4c(c3)OCO4)Cc3nnnn3Cc3ccco3)c(=O)[nH]c2c1	n	n
Cc1[nH]nc(-c2ccc(OCc3cnn(-c4ccccc4)c3)c(C)c2O)c1Oc1ccccc1	n	13µM
Cc1cc2c(cc1S(=O)(=O)Nc1cccc(C#N)c1)OCC(=O)N2	n	n
CCOc1ccc(Br)cc1S(=O)(=O)Nc1ccc(NC(=O)c2ccccc2F)cc1	n	25µM
CSc1ncc(Cl)c(C(=O)Nc2ccc(S(=O)(=O)N3CCC(C)CC3)cc2)n1	n	n
Cc1ccc(CNC(=O)C2CCCN(c3ncnc4onc(-c5ccc(F)cc5)c34)C2)cc1 (stereo unspecified)	n	n
O=C(Nc1ccc(N=Nc2ccccc2)cc1)c1ccccc1Cl	n	n
Cc1cc(C)c2oc(-c3ccc(C)c(NC(=O)/C=C/c4ccco4)c3)nc2c1	n	n
COc1ccc(NC(=O)CSc2ncccc2C(=O)OC(C)C)cc1OC	n	n
Cn1c(=N)c(S(=O)(=O)c2ccc(F)cc2)cc2c(=O)n3ccccc3nc21	32µM	u
Cc1ccc(Cl)cc1NC(=O)/C(C#N)=C/c1c(C)n(Cc2ccccc2)c2ccccc12	n	n
Cc1ccccc1Cn1c(CCCNC(=O)C2CCCCC2)nc2ccccc21	n	n
O=C(Nc1cccc(Cl)c1Cl)c1cc(S(=O)(=O)N2CCCCC2)ccc1F	n	n
CCOC(=O)c1cc(S(=O)(=O)N2CCN(c3ccc(F)cc3)CC2)[nH]n1	n	n
COc1ccccc1NC(=O)CSc1nc2c(oc3ccccc32)c(=O)n1-c1ccc(C)cc1	n	n
SMILES	Cruzain Triton	Cruzain noTriton
CCC(=O)N1CCc2cc(Br)cc(S(=O)(=O)N3CCCC(C(=O)NCc4ccccc4)C3)c21 (stereo unspecified)	n	n
Fc1ccc(COc2ccc(Cl)cc2/C=N/Nc2nc(N3CCCC3)nc(N3CCCC3)n2)cc1	n	5µM
COc1cccc(NC(=O)CSc2nc(=O)[nH]c3c2CCCC3)c1	n	n
Cc1ccc(N2CCN(C(=O)c3c4c(nc5ccccc35)C(=O)N(C3CCCCC3)C4)CC2)c(C)c1	n	n
Cc1ccc(S(=O)(=O)N(CC(=O)Nc2cccc([N+](=O)[O-])c2)C2CCCCC2)cc1	n	n
CCOc1nc2cccc(C(=O)OC(C)OC(=O)OC3CCCCC3)c2n1Cc1ccc(-c2ccccc2-c2nn[nH]n2)cc1 (stereo unspecified)	14.1µM	u
Cc1ccc(C)c(Cn2c(=O)n(CCCC(=O)NCc3ccc4c(c3)OCO4)c(=O)c3sccc32)c1	n	n
O=C(CSc1nc(O)cc(=O)n1-c1ccccc1)Nc1ccc2c3c(cccc13)CC2	25µM	u
CCOc1cccc2sc(N3CCN(C(=O)c4ccc5c(c4)CCCC5)CC3)nc12	n	n
O=C(Cn1cnc2c(cnn2-c2ccc(Cl)cc2)c1=O)NC1CCCCC1	n	10µM
COc1ccc(CNC(=O)Cn2c(=O)c3cccn3c3cccnc32)cc1	n	n
Cc1[nH]c2c(ccc3ccccc32)c1C1C(CCN)C1(C)C (stereo unspecified)	n	10µM
O=C(NCc1ccccc1)C(=O)Nc1c2c(nn1-c1ccc(F)cc1)CSC2	n	20µM
CCc1ccc(OCC(=O)N/N=C/c2cc([N+](=O)[O-])ccc2N2CCCCCC2)cc1	n	u
O=C(Nc1ccc(O)c(-c2nc3ccccc3s2)c1)c1cc(=O)c2ccccc2o1	n	u
CCCn1c(CNC(=O)c2cccs2)nc2ccccc21	n	n
Cc1ccc(C(=O)Nc2nc(-c3cc(Cl)sc3Cl)cs2)cc1	n	u
ClC(Cl)=C(Cl)Cl	n	n
Cc1ccccc1C(=O)Nc1ccc2nc(SCC(=O)N3CCc4ccccc43)sc2c1	n	10µM
O=C1C2C3C=CC(C4CC34)C2C(=O)N1/N=C/c1ccc([N+](=O)[O-])s1 (stereo unspecified)	n	n
O=C1C=CC(=O)c2c(O)c(Cl)c(Cl)c(O)c21	n	n
Cc1cnc(NC(=O)CSc2nc3ccccc3s2)s1	n	n
Cc1nc2c(C(=O)NCCC(C)C)cnn2c(C)c1Cc1c(F)cccc1Cl	n	n
Nc1c(C(=O)NC2CCCC2)sc2nc(-c3cccs3)ccc12	n	25µM
C/C(CC(=O)Nc1ccc(OCc2ccccc2)cc1)=N\NC(=O)C(=O)Nc1cccc(C)c1	n	31.6µM
SMILES	Cruzain Triton	Cruzain noTriton
COc1cccc(/C=C2/SC(=S)N(CC(=O)Nc3nnc(C)s3)C2=O)c1	n	n
COc1cccc(/C=C2\SC(=O)N(CCC(=O)NNC(=O)c3ccccc3Cl)C2=O)c1	n	u
CCc1ccccc1NC(=O)N(C)CCc1c(C)nn(C)c1C	n	n
CC(C)c1ccc(NC(=O)CSc2ncccc2C(=O)Oc2cccc([N+](=O)[O-])c2)cc1	n	15.8µM
Cc1ccc2nc(-c3ccccc3)nc(SC(C)C(=O)NCc3cccs3)c2c1 (stereo unspecified)	n	n
O=C1CS(=O)(=O)C2(C(=O)N(Cc3ccc(F)cc3)c3ccccc32)N1c1cccc(C(F)(F)F)c1 (stereo unspecified)	n	u
Cc1ccc(NC(=O)Cn2c(=O)n(Cc3nc(-c4ccccc4)no3)c(=O)c3cc4c(cc32)OCO4)cc1C	n	10µM
CCc1ccc(NC(=O)c2ccc3c(c2)c(C)c(C)n3Cc2ccccc2)cc1	n	12.6µM
CCOC(=O)c1c(S(=O)(=O)N2CCCC(C(=O)N3CCN(c4cccc(C)c4C)CC3)C2)c(C)n(C)c1C (stereo unspecified)	n	n
CCc1ccc(NC(=O)Cn2c(=O)n(Cc3nc(-c4ccccc4)no3)c(=O)c3cc4c(cc32)OCO4)cc1	n	16µM
Cc1ccc(C)c2c(SC(C)C(=O)NCc3ccco3)nc(-c3ccccc3)nc12 (stereo unspecified)	n	3.98µM
COCCn1c(=N)c(C(=O)NCc2ccco2)cc2c(=O)n3ccccc3nc21	n	u
O=C(CSc1ncnc2c1cnn2-c1ccc(Cl)cc1)NCc1ccc2c(c1)OCO2	n	12.6µM
Cc1cc(C)nc(N/N=C/C=C/c2ccccc2)n1	n	n
CN(Cc1ccccc1)c1ccc(-c2nc(-c3ccco3)no2)cc1[N+](=O)[O-]	n	n
Cc1cc[c]([Sb]2[O]C([C@H](O)[C@H](O)C(=O)O)[C@@H](CO)[O]2)cc1 (stereo partly specified)	n	n
O=C(/C=C/c1cccc([N+](=O)[O-])c1)c1ccccc1	n	n
Cc1ccc(S(=O)(=O)Oc2ccccc2/C=N/NC(N)=S)cc1	7.08µM	u
O=C(Nc1nnc(COc2ccc(Cl)cc2)s1)C1CCCO1 (stereo unspecified)	n	n
NC(=S)N/N=C/c1ccccc1OCCSc1ccc(Cl)cc1	1.41µM	1µM
